{"source": "PubChem BioAssay AID720650", "about": "(Broad Institute, 2013)", "note": "Active and inactive are the calls of the source. The rule behind the calls is not given here.", "data": [{"experiment": "Biochemical counterscreen for C difficile toxins, absence of UDPG, inhibitor dose response (AID 720650)", "settings": "series mostly up to 19.5 µM; activity change, negative = inhibition: at the top concentration", "values": [{"compound": "CC1(C)CC(=O)C(C=Nc2ccc(N)cc2)=C(O)C1", "activity change, negative = inhibition": "-6.16% (inactive)"}, {"compound": "CSc1ccccc1NC(=O)C1=CC(c2ccc(C)cc2)=NS(=O)(=O)N1C", "activity change, negative = inhibition": "-9.44% (inactive)"}, {"compound": "CCCCn1c(N)c(N(CCOC)C(=O)CSc2nnc(-c3ccco3)n2CC)c(=O)[nH]c1=O", "activity change, negative = inhibition": "5.63% (inactive)"}, {"compound": "O=C(CN1C(=O)NC2(CCCc3ccccc32)C1=O)NCc1cccs1", "note": "(stereo unspecified)", "activity change, negative = inhibition": "12.2% (inactive)"}, {"compound": "O=C(CC(c1ccccc1)c1ccccc1)Nc1ccc(O)cc1", "AC50": "13.4 µM (active)"}, {"compound": "COc1ccc(CNC(=O)C2CCN(S(=O)(=O)c3c(C)noc3/C=C/N(C)C)CC2)cc1", "activity change, negative = inhibition": "-8.74% (inactive)"}, {"compound": "CCC(=O)Nc1ccc2c(c1)OC[C@@H](C)N(C(=O)NC(C)C)C[C@H](C)[C@H](OC)CN(C)C2=O", "activity change, negative = inhibition": "7.18% (inactive)"}, {"compound": "O=C(C[C@H]1C[C@@H]2c3cc(NC(=O)c4ccc5c(c4)OCO5)ccc3O[C@@H]2[C@@H](CO)O1)NCc1cccc(F)c1", "activity change, negative = inhibition": "-15.2% (inactive)"}, {"compound": "CC(C)Cc1nnc(NC(=O)CCC(=O)NCc2ccccc2Cl)s1", "activity change, negative = inhibition": "-3.67% (inactive)"}, {"compound": "C/C(=N\\NC(N)=S)c1ccc2c(c1)OCCO2", "activity change, negative = inhibition": "-8.65% (inactive)"}, {"compound": "CCCN1CCN(C(=O)C2CCN(S(=O)(=O)c3c(C)noc3/C=C/c3ccc(C)cc3)CC2)CC1", "activity change, negative = inhibition": "-11.9% (inactive)"}, {"compound": "COc1ccc(NC(=O)c2cc(C)nc3ccccc23)c(OC)c1", "activity change, negative = inhibition": "-3.39% (inactive)"}, {"compound": "COc1cc(/C=N/NC(=O)C2COc3ccccc3O2)ccc1O", "note": "(stereo unspecified)", "activity change, negative = inhibition": "-0.527% (inactive)"}, {"compound": "Oc1ccc(Cc2ccccc2Cl)c(O)c1", "AC50": "> 39 µM (inactive)"}, {"compound": "CCOc1ccc2c(C)nc(NC3=NC(C)(C)C=C(C)N3)nc2c1", "activity change, negative = inhibition": "-8.03% (inactive)"}, {"compound": "CCOc1ccccc1/C=C/c1onc(C)c1S(=O)(=O)N1CCC(C(=O)NC(C)C)CC1", "activity change, negative = inhibition": "2.28% (inactive)"}]}]}
